# Source: PubChem BioAssay (Tox21)
# Inconclusive results are not listed. A number with no mark means an inactive call. Activity calls are given as the source filed them. Calls come from the whole dose curve; as a rule, active = well fitted activation curve with a large enough effect in the repeat runs; inconclusive = weak or mixed curves; inactive = no such curve, though single readings can be large or run the other way.
# Molecular target: Nuclear receptor subfamily 1 group I member 2 (Homo sapiens) (UniProt O75469)
# Assay: Human pregnane X receptor (PXR) small molecule agonists, qHTS assay (AID 1346982); note: nearly all actives have a fitted effect of over 35% in size
# Settings: PXR-Luc HepG2, CYP3A4 luciferase reporter, 24 h; series mostly up to 92.4 µM; activation: at the top concentration
# From the text: National Center for Advancing Translational Sciences [NCATS]
# NIH Chemical Genomics Center [NCGC]
# U.S. Environmental Protection Agency [EPA]
# National Institutes of Environmental Health Sciences [NIEHS]
# National Toxicology Program [NTP]
# The human pregnane X receptor (hPXR) regulates the expression of several drug metabolizing enzymes and induction of these proteins is a major mechanism for developing drug resistance in cancer. One such key enzyme catalyzing the drug metabolism is cytochrome P450 3A4 (CYP3A4). Changes in CYP3A4 expression affect drug metabolism, thereby reducing the therapeutic efficacy and altering toxicological response to a drug and which finally causes adverse drug interaction. To screen Tox21 libraries for compounds that activate hPXR-mediated CYP3A4 gene expression, PXR-Luc HepG2 cells were used.
# PXR-Luc HepG2 cells were dispensed at 2,000 per well in 5uL of assay medium containing 5% charcoal-stripped FBS into white solid bottom 1536-well plates (Corning Life Sciences, Corning, NY) using a Multidrop Combi (Thermo Scientific, Waltham, MA) dispenser. The assay plates were incubated at 37 C and 5% CO2 for 5hr, and then 23nL of compounds dissolved in DMSO and positive control were transferred using a Pintool station (Wako, San Diego, CA). The assay plates were incubated at 37C and 5% CO2 for 24hr. For luciferase read, 4uL of ONE-Glo reagent (Promega Corporation, Madison, WI) was added to each well of the assay plates using Flying Reagent Dispenser (FRD, Aurora Discovery, San Diego, CA) and incubated the assay plates at room temperature for 30min. The luminescence signal was quantified using a ViewLux plate reader (Perkin Elmer, Shelton, CT).
# % is set by controls: 0 for no effect and ±100 for the full control effect; potency is the fitted concentration of half-maximal effect.
# Sequence of Nuclear receptor subfamily 1 group I member 2 (Homo sapiens) (O75469 whole entry, looked up): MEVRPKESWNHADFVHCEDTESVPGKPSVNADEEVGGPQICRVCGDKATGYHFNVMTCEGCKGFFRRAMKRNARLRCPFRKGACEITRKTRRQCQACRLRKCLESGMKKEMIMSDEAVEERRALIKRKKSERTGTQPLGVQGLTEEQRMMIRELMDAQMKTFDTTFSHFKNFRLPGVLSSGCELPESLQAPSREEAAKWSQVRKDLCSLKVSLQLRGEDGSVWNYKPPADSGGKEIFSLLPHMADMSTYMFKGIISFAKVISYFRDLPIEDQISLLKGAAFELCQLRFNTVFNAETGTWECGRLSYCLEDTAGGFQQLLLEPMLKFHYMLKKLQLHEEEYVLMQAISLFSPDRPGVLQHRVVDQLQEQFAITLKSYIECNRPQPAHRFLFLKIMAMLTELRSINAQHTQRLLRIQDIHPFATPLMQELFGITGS
Structure (SMILES),activation,Potency
CN1C(C)(C)CC(O)CC1(C)C,25.5%,–
CCC(C(=O)NC(=O)NC(C)=O)c1ccccc1 (stereo not given),-1.97% [at 42.5 µM],–
CCCCCCCCCCCCCCCCCCO,-9.36% [at 42.5 µM],–
O=C(O)CC(C(=O)O)S(=O)(=O)O (stereo not given),0.957%,–
CCN(C=O)CC,2.08%,–
CC(C)C(=O)OC(=O)C(C)C,-1.78%,–
O=C(O)c1cc(C(=O)O)cc(C(=O)O)c1,3.85%,–
CN(C)CCCN(C)CCCN(C)C,-7.54%,–
O=CN(CCO)CCO,2.74%,–
[O-][n+]1cccc(CO)c1,-4.2% [at 42.5 µM],–
CC(=O)Nc1ccc(OCC(O)CNC(C)C)cc1 (stereo not given),-5.42% [at 42.5 µM],–
CN(C)[C@@H]1C(=O)C(C(=O)NCN2CCCC2)=C(O)[C@@]2(O)C(=O)C3=C(O)c4c(O)cccc4[C@@](C)(O)C3C[C@@H]12 (stereo not given in full),-4.28% [at 42.5 µM],–
CN(C)C(=O)Oc1cccc([N+](C)(C)C)c1,-15.7% [at 42.5 µM],–
CCCCOC(=O)CCC(C)=O,3.36%,–
CCCCCCCCCCCCSC,15.3%,–
Cc1ccc(-c2ncc(Cl)cc2-c2ccc(S(C)(=O)=O)cc2)cn1,-6.85% [at 42.5 µM],–
C=C(C)C(=O)OCC(O)CO (stereo not given),-15.5% [at 42.5 µM],–
CCCn1cc[n+](C)c1C,5.64%,–
CN1CCC(=C2c3ccccc3CCc3cccnc32)CC1,1.19% [at 42.5 µM],–
C=CCOCC(O)CO (stereo not given),1.73%,–

Structure (SMILES),activation,Potency
COc1ccnc(CS(=O)c2nc3cc(OC(F)F)ccc3[nH]2)c1OC (stereo not given),–,24.5 µM (active)
CNC(=O)Nc1ccc(Cl)c(Cl)c1,–,34.4 µM (active)
CC(C)(C)OC(=O)c1cccc(N)c1,–,28 µM (active)
COCCOCC(OC)OC,-2.89% [at 42.5 µM],–
CCCCCCCCCCOc1cc2c(=O)c(C(=O)OCC)c[nH]c2cc1OCC,-4.21% [at 8.39 µM],–
CC(C)(C)C(=O)Oc1ccc(S(=O)(=O)Nc2ccccc2C(=O)NCC(=O)O)cc1,-13% [at 42.5 µM],–
CC(C)(N)C#N,0.453%,–
CC(N)C12CC3CC(CC(C3)C1)C2 (stereo not given),-6.82% [at 42.5 µM],–
COc1cc(-c2ccc(=O)[nH]n2)ccc1OC(F)F,–,4.73 µM (active)
CCN1C=CN(C)C1C (stereo not given),-1.47%,–
CCOC(=O)COC(=O)c1ccccc1C(=O)OCC,9.88%,–
C=CC(=O)OCCCl,-6.95%,–
Cc1ccc(C(=O)c2ccc(CC(=O)O)n2C)cc1,8.32% [at 42.5 µM],–
CCCCCCCCCCCCCCC(=O)O,-2.43%,–
CCN[C@@H]1C[C@H](N)[C@@H](OC2OC(CN)=CCC2N)[C@H](O)[C@H]1O[C@H]1OC[C@](C)(O)[C@H](NC)[C@H]1O (stereo not given in full),-3.06% [at 0.349 µM],–
CCCCN(CCC(=O)OCC)C(C)=O,11.5%,–
CC1(C)OC[C@@H](COC(=O)CCc2ccc(OC[C@@H](O)CNCCNC(=O)N3CCOCC3)cc2)O1,3.88% [at 42.5 µM],–
CO[Si](C)(OC)c1ccccc1,–,30.6 µM (active)
[Ca+2],10.1%,–
Cc1ccccc1N=C(N)N=C(N)N,12%,–
